Bioassay records (PubChem BioAssay)
mHTT-CaM PPI inh – inhibitors of human mutant huntingtin-calmodulin interaction. P42858. AlphaScreen His-mHTT/GST-CaM binding, luminescence. inhibition, % at 15 µM. 190,000 tested, 3.6% active. AID 1671202
Target sequence (P42858 whole entry, looked up, change not shown): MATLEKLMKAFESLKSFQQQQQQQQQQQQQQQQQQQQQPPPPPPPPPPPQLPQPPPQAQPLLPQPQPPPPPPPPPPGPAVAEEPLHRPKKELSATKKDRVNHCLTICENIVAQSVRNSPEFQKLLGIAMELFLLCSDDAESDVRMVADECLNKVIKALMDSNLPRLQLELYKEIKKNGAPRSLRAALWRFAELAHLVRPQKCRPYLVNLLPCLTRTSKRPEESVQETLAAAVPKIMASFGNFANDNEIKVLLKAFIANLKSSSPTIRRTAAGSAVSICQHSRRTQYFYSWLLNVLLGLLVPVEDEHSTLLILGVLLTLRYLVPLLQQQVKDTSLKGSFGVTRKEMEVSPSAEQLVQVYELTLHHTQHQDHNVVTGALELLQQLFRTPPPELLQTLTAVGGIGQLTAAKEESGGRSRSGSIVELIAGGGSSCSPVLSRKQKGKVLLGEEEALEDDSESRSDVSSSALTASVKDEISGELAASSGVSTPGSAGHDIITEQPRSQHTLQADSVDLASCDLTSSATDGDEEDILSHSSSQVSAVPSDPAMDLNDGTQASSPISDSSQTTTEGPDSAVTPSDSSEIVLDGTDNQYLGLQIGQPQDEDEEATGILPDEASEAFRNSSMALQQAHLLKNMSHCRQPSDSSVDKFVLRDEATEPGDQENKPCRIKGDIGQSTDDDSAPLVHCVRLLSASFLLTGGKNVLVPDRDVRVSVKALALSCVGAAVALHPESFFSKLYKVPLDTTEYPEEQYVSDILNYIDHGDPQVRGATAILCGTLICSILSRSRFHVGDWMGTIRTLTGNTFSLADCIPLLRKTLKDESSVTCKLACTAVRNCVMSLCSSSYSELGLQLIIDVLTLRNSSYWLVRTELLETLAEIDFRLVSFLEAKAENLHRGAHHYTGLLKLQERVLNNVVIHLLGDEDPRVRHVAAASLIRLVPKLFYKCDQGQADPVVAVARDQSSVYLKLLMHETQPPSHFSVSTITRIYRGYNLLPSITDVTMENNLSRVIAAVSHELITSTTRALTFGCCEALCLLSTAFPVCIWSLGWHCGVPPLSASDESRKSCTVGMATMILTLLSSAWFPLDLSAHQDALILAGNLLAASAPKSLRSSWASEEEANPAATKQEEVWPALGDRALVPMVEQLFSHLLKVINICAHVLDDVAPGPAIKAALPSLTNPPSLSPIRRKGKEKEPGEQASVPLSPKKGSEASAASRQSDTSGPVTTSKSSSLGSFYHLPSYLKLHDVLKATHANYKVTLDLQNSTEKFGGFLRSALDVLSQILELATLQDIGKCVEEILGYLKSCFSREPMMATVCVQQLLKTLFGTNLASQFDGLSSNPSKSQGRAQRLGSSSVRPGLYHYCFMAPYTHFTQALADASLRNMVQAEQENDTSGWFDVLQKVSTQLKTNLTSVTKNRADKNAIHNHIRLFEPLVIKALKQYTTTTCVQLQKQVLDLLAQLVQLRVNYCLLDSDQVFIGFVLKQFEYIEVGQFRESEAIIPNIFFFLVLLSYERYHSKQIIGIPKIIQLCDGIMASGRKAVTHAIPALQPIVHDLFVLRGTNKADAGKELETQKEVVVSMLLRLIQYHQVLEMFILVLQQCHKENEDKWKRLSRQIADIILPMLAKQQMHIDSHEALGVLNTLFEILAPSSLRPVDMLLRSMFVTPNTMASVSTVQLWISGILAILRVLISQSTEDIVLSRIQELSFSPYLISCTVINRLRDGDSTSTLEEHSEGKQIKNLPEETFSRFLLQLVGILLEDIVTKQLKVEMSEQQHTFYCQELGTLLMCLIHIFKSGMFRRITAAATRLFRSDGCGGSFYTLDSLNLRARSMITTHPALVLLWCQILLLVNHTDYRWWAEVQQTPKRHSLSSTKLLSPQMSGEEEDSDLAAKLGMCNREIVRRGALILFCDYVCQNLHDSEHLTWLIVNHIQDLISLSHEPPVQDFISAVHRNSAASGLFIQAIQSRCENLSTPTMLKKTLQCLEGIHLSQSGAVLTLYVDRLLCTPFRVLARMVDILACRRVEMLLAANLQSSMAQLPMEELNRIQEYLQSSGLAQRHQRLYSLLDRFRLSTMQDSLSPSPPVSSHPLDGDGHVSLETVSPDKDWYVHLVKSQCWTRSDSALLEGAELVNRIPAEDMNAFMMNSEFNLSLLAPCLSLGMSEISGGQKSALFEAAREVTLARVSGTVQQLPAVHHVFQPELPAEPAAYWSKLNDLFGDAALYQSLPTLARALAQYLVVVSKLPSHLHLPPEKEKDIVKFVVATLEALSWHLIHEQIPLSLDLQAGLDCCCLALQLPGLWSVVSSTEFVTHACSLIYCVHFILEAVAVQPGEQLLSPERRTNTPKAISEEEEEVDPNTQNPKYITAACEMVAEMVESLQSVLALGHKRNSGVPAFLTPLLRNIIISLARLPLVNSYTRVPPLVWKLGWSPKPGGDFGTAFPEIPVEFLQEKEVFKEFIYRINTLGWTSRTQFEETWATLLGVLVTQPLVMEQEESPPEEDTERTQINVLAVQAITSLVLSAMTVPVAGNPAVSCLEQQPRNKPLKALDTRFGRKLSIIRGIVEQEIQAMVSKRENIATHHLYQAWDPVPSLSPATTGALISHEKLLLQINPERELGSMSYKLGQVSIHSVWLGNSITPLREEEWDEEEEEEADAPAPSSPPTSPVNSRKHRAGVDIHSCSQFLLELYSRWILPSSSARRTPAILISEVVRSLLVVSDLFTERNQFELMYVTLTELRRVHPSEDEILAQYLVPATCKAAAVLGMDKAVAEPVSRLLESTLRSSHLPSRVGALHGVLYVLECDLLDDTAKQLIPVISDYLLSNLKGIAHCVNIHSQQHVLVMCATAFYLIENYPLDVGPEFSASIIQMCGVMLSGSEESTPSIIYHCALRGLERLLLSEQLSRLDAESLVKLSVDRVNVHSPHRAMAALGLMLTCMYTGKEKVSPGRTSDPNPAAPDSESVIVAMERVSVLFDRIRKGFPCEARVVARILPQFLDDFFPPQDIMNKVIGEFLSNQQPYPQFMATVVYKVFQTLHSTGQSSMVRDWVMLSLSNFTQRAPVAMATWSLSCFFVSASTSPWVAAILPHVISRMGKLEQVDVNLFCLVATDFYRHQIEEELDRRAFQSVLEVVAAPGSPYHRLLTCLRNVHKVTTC
Pf apPOL inh – Pf-apPOL DNA polymerase inhibition | Recombinant Pf-apPOL, molecular beacon fluorescence, 1.5 h | inhibition, % at 10 µM | 210,000 tested, 0.25% active
Each line names hits and unclear results; the compound was inactive in the other large screens. This is one part of a sample in which hits are shown more often than they occur. No stated cut-off is given here; in the data, active means inhibition above about 50%; inactive means the rest.

CN(C)c1cccc(C(=O)NC2CCN(c3ccc(F)cc3)C2=O)c1 (centres undefined)	none
Cc1cc(C)nc(Nc2nc(CC(=O)NCc3ccccn3)cs2)n1	none
CSc1nnc2c(n1)OC(c1ccccn1)Nc1ccc(Br)cc1-2 (centres undefined)	none
O=C(NCc1ccncc1)C(=O)Nc1cccc(N2CCCCC2=O)c1	none
CCOc1ccc2nc(NC(=O)CCc3csc(NC(=O)c4ccco4)n3)sc2c1	none
CC(=O)Nc1ccc(S(=O)(=O)NCCSCc2ccc(Cl)c(Cl)c2)cc1	mHTT-CaM PPI inh 90
CC(=O)N1CC(C(=O)NCCc2ccccn2)CCC1c1ccc(F)c(C)c1 (centres undefined)	none
COc1ccc(Cl)cc1NC(=O)N1CCN(Cc2nc(-c3ccco3)cs2)CC1	mHTT-CaM PPI inh 63.6
Cc1ccc(-c2cc3n(n2)CCCNC3)o1	none
COCCN=C1Nc2ccccc2NC12CCCN(C(=O)Cc1ccc(Cl)cc1)C2 (centres undefined)	mHTT-CaM PPI inh 100
Cc1cccc(NCN2C(=O)S/C(=C\c3ccccc3F)C2=O)c1	mHTT-CaM PPI inh 54
COc1ccc(N2C(=O)C3CCCN3C2c2ccc(N(C)C)cc2)cc1Cl (centres undefined)	mHTT-CaM PPI inh 67
Cc1ccc(N2NC(=O)/C(=C\c3ccc(Cl)c([N+](=O)[O-])c3)C2=O)cc1C	mHTT-CaM PPI inh 96
O=C(CCSc1ccc(Cl)cc1)Nc1nnc(COc2ccccc2)o1	none
CCCCCCN1C[C@@H](O)[C@H](n2cc(C3CC3)nn2)C[C@@H]1c1ccccc1	none
COc1cc(C(=O)NCc2ccc(C(C)C)cc2)cc(OC)c1OC	none
N#CC(=Cc1sccc1Oc1ccccc1)C(=O)c1cccs1	none (no result: mHTT-CaM PPI inh)
Cc1nn(-c2ccc(C(=O)N3CCC(C)CC3)cc2)c2c1C(=O)CC(C)(C)C2	none
Cc1ccc(C(=O)Nc2c3c(nn2-c2cccc(C)c2C)CSC3)cc1[N+](=O)[O-]	none
N#CC(=Cc1csc([N+](=O)[O-])c1)S(=O)(=O)c1ccccn1	none (no result: mHTT-CaM PPI inh)
O=C(NCc1ccncc1)C1CCN(c2cccc(Cl)c2)C1=O (centres undefined)	none
Cc1ccc(Oc2ccc(NC(=O)COc3ccc(Cl)cc3Cl)cc2)nn1	none
Cc1ccc(C2CC(c3ccc(Br)cc3)n3ncnc3N2)cc1 (centres undefined)	mHTT-CaM PPI inh 53.0
CC(C)c1noc(C2(NC(=O)C3CCCC3)CCCCC2)n1	none
COc1cc(C(CCN2CCOCC2)c2c(OC)cc(OC)c3ccc(=O)oc23)cc(OC)c1OC (centres undefined)	none
COc1cc(C=C2Oc3c(ccc4c3CN(c3ccc5c(c3)OCO5)CO4)C2=O)cc(OC)c1OC	mHTT-CaM PPI inh 59.1
Cc1cccc(C(=O)N2CCc3c(c(-c4nc(-c5ccccc5)no4)nn3C)C2)c1	none
O=C1C(=Cc2cc([N+](=O)[O-])cc(Br)c2O)C(=O)c2ccccc21	none
O=[N+]([O-])c1cccc(CNc2ccc3c(c2)CCC3)c1	mHTT-CaM PPI inh 89
COc1cc(C2CC(=O)Oc3c(C(CCN4CCOCC4)c4ccc(N(C)C)cc4)c(OC)cc(OC)c32)cc(OC)c1OC (centres undefined)	mHTT-CaM PPI inh 64.6
Cc1cccc(OCC(=O)Nc2ccc(Nc3ccccc3)cc2)c1	mHTT-CaM PPI inh 74
CN1CCN(C(CNC(=O)NCc2ccccc2)c2ccc3c(c2)CCCN3C)CC1 (centres undefined)	none
COc1ccccc1C(NC(=O)C(C)C)c1ccc2cccnc2c1O (centres undefined)	mHTT-CaM PPI inh 99.0
O=C1NN(c2ccc(F)cc2)C(=O)/C1=C/c1cccc(Br)c1	mHTT-CaM PPI inh 70
CCn1c(C2CCN(C(=O)c3cccc(OC)c3)C2)nc2cccnc21 (centres undefined)	none
Cc1cc(OCC(=O)N(C)c2ccc(F)cc2)nc(N2CCC(C)CC2)n1	none
C[C@H](c1ccccc1)N1C[C@@H](COCc2ccccc2)Oc2cc(N3CC[C@H](N(C)C)C3)ccc2S1(=O)=O	none
CCCCC(C(=O)O)N1C(=O)C(=Cc2ccco2)SC1=S (centres undefined)	Pf apPOL inh 52.3
COc1ccccc1-c1ccc2oc(C3CCCN3C(=O)C(C)C)nc2c1 (centres undefined)	none
CCCC1(C)N=C(c2ccc3c(c2)OCO3)CC(c2ccccc2O)N1 (centres undefined)	mHTT-CaM PPI inh 84
O=C(O)C1Cc2c([nH]c3ccccc23)C(c2cc(Br)ccc2O)N1 (centres undefined)	mHTT-CaM PPI inh 57
COc1cccc(C(=O)NCCCn2nc(-c3ccco3)ccc2=O)c1OC	none
CN(CC(=O)NCc1cccnc1)S(=O)(=O)c1ccc2[nH]c3c(c2c1)CCCC3	none
COc1ccc(NC(=O)c2cc3c(CO)cnc(C)c3oc2=O)cc1Cl	none
COc1cc(C=C2SC(=S)N(CCCCC(C(=O)O)N3C(=O)C(=Cc4ccc(O)c(OC)c4)SC3=S)C2=O)ccc1O (centres undefined)	Pf apPOL inh 61.7
COc1ccccc1Nc1nc(-c2ccccc2)cs1	none
COc1c(Cl)cnn(-c2ccccc2)c1=O	none
Cc1[nH]nc2c1C(c1ccc(-c3ccccc3Cl)o1)C(C#N)=C(N)O2 (centres undefined)	mHTT-CaM PPI inh 50
CC(=O)Nc1cccnc1N1CCOCC1	none
CN1CCN(c2cc(N3CCN(S(C)(=O)=O)CC3)ccc2[N+](=O)[O-])CC1	none
COc1ccc(C(C[N+](=O)[O-])c2c[nH]c3ccccc23)cc1 (centres undefined)	none
COCCCNC(=O)c1ccc(Cl)c(NC(=O)Nc2ccc(Cl)c(Cl)c2)c1	mHTT-CaM PPI inh 52
CN(CC(=O)NCCC1=CCCCC1)S(=O)(=O)c1ccc2[nH]c3c(c2c1)CCCC3	mHTT-CaM PPI inh 63
CC(=O)N1CCC2(CC1)N=C(c1ccc(C)c(C)c1)CC(c1ccccc1O)N2 (centres undefined)	none
Cc1ccc(/C=C2\SC(N3CCCCC3)=NC2=O)o1	none
O=C(CC(=O)c1ccccc1O)c1cccc(F)c1	mHTT-CaM PPI inh 56.9
N#CC1=C(N)Oc2n[nH]c(-c3ccccc3)c2C12C(=O)Nc1ccccc12 (centres undefined)	none
O=C1N=C(c2ccccc2)S/C1=C\c1cccs1	mHTT-CaM PPI inh 62
O=C(C=Cc1ccccc1)Oc1ccc2c(c1)OC(=Cc1ccco1)C2=O	mHTT-CaM PPI inh 79.3
O=C(NCCCN1CCCC1)c1cc2n(n1)CCCN(Cc1ccc(Cl)cc1)C2=O	mHTT-CaM PPI inh 52
Cc1cccc(NC(=O)c2cc(S(=O)(=O)NCc3ccc(F)cc3)ccc2F)c1C	none
O=C(Nc1nc2n(n1)C(c1ccccc1)C=C(c1ccccc1)N2)c1ccccc1 (centres undefined)	mHTT-CaM PPI inh 59
COc1ccc2ncc(C#N)c(N3CCC(C(=O)Nc4ccc(C)cc4C)CC3)c2c1	none
CC(=O)Nc1ccc(S(=O)(=O)N2CCN(Cc3cc(Br)ccc3O)CC2)cc1	none
COc1ccccc1OCC(=O)O/N=C(\N)c1ccc(C)cc1	none
CCN1CCn2cc(C(=O)NCc3cccc(Br)c3)nc2C1	none
O=C1CCCC2=C1C(c1ccc([N+](=O)[O-])cc1)C1C(=O)c3ccccc3C1=N2 (centres undefined)	none
CN1C(=O)c2ccccc2C(C(=O)Nc2ccc3c(c2)OCO3)C1c1cccs1 (centres undefined)	none
CCNc1cc(N2CCC(CCC(=O)N3CCN(C(C)C)CC3)CC2)ncn1	none
CCNC(=O)c1ccc(-c2nc(-c3ccccc3)no2)cc1	none
CCC/C=C/c1ccc(CN2C(C(C)C)C(=O)N(Cc3cn(Cc4ccco4)nn3)CCS2(=O)=O)cc1 (centres undefined)	mHTT-CaM PPI inh 57
O=S(=O)(c1ccccc1)N1CCN(Cc2ccc(F)cc2)CC1	none
COc1ccccc1NC(=O)c1cccc2c1C(=O)c1ccccc1-2	none
Cc1ccc(NC(=O)CCS(=O)(=O)c2ccc(Br)s2)c(Cl)c1	none
Cc1sc2ccn(C)c(=O)c2c1C(=O)NCC1CCCO1 (centres undefined)	none
CC1CCN(C(=O)C2c3ccccc3CCN2CC(=O)Nc2cccc(Cl)c2)CC1 (centres undefined)	mHTT-CaM PPI inh 59.5
Cc1cccc(N2CCN(C/C=C/c3ccccc3[N+](=O)[O-])CC2)c1C	mHTT-CaM PPI inh 66
